From PubChem BioAssay
Most compounds without a hit are left out; they make up all but 0.95% or so of the library.
WNV NS2B-NS3 inh: inhibitors of WNV NS2B-NS3 protease, primary screen, biochemical, fluorogenic substrate; fluorogenic substrate Ex360/Em465; active compounds read low; z-score (no concentration beside the values); Genome polyprotein (West Nile virus), P06935; 0.18% of 65,000 active; in the data active means z-score below about -3
Target sequence (P06935 1371-1501 limits assumed): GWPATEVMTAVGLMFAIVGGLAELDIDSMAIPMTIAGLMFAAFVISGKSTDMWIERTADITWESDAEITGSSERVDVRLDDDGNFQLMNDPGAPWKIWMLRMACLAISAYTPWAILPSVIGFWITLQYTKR
Target sequence (P06935 1502-1679 limits assumed): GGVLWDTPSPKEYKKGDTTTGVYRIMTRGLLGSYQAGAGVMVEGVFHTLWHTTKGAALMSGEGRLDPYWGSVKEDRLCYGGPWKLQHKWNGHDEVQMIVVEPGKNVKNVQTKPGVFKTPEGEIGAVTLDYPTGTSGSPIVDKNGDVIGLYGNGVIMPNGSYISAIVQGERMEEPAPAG
ROCK2 blocker: inhibitors of human ROCK2 kinase, primary screen, biochemical, high-throughput, luminescence; purified ROCK2, Kinase-Glo ATP depletion luminescence; inhibition, % at 6 µM; 0.35% of 60,000 active;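 active means inhibition above the screen-wide mean inhibition plus 3 SD, cut at about 18% in these data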
PKA kinase inh: inhibitors of human PKA kinase activity, primary screen, biochemical, ATP-depletion luminescence, Kemptide substrate; cAMP-dependent protein kinase catalytic subunit alpha (Homo sapiens), P17612; PKA Kemptide phosphorylation, Kinase-Glo ATP luminescence; inhibition, % at 6 µM; 0.1% of 65,000 active;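 active means inhibition above the screen-wide mean inhibition plus 3 SD, cut at about 21% in these data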
SKBR3 24h inh: SK-BR-3 proliferation inhibitors, primary screen, cell-based, human, 24 h; SK-BR-3 viability, CellTiter-Glo ATP luminescence; active compounds read low; viability, % at 10 µM; 0.47% of 41,000 active; AID 847, 2007;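 active means viability at or below the median of all test compounds minus 3 SD, in both replicates if run twice, cut at about 45% in these data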
Cdc25B inh: inhibitors of Cdc25B phosphatase catalytic domain, primary screen, biochemical, OMFP fluorescence. recombinant Cdc25B, OMFP fluorescence Ex485/Em525. 0.1% of 65,000 active. M-phase inducer phosphatase 2 (Homo sapiens), P30305. inhibition, %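 (compounds tested at 10 µM final in the well)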; in the data active means inhibition above about 50%
MKP-1 inh: MKP-1 phosphatase inhibitors, primary screen, biochemical, in vitro. Dual specificity protein phosphatase 1 (Homo sapiens), P28562. inhibition, %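 (compounds tested at a single concentration somewhere between 10 and 100 µM)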. recombinant MKP-1, OMFP hydrolysis fluorescence. 0.15% of 65,000 active;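 active means inhibition above about 50%, limit read from the data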
Target sequence (P28562 whole entry, looked up): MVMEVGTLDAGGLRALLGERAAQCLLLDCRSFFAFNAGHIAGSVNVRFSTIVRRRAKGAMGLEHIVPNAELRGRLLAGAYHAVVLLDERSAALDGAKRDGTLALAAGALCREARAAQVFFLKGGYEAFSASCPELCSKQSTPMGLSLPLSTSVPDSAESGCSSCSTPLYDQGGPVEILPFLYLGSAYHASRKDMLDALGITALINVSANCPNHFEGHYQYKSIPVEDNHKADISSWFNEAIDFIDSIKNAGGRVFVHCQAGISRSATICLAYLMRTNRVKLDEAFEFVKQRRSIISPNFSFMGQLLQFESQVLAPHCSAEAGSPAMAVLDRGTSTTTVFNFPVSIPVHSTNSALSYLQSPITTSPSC
Large screens that a line does not name were inactive.

CCCCCC1CCC(C(=O)O)CC1 (centres undefined)	MKP-1 inh 54
NC(=O)c1sc2nc3c(c(-c4cccs4)c2c1N)CCCC3	none (no result: ROCK2 blocker, SKBR3 24h inh)
O=C(CSc1nnc(-c2cccs2)o1)OC1CCCCC1	none
O=C(O)CCC(=O)Nc1nnc(C(F)(F)F)s1	SKBR3 24h inh 40
Cc1cc(N2CCC(C(=O)NC3CCCCC3)CC2)nc(-c2ccccc2)n1	WNV NS2B-NS3 inh -4.8
CC(C)(C)C(=O)c1sc(Nc2ccccc2)nc1N	ROCK2 blocker 27, MKP-1 inh 85
CCc1cc(=O)oc2cc(OC(C)C(=O)O)c(Cl)cc12 (centres undefined)	none
C=CCNc1nc2c3ccccc3n(C(C)=O)c2s1	none
COc1ccc(OC)c(NC(=O)CN(c2ccc(OC)c(Cl)c2)S(C)(=O)=O)c1	SKBR3 24h inh 36.4
O=C(Nc1ccc2oc(-c3cccnc3)nc2c1)c1cccnc1	none
O/N=C(\c1ccc(Cl)cc1)c1cc2ccccc2o1	none (no result: SKBR3 24h inh)
COc1ccc(OC)c(N(CC(=O)Nc2ccc3c(c2)OCCO3)S(C)(=O)=O)c1	none
CNS(=O)(=O)c1cccc(C(=O)OCc2cc(Cl)cc3c2OCOC3)c1	none (no result: SKBR3 24h inh)
Cc1cccc(C)c1NC(=O)C(c1cccs1)N(Cc1ccco1)C(=O)Cn1nnc2ccccc21 (centres undefined)	none
CCCCCc1ccc(CC(=O)O)cc1	none
CCc1cccc(NC2c3ccccc3C(=O)N2c2cccnc2)c1 (centres undefined)	none (no result: SKBR3 24h inh)
Cc1[nH]nc2c1C(c1ccc(F)cc1)C(C#N)=C(N)O2 (centres undefined)	none
O=C(CSc1nnc(-c2cccs2)o1)OCc1ccccc1	SKBR3 24h inh 42.5
CCOc1ccc(C(c2nnnn2Cc2ccccc2)N2CCN(C(=O)c3ccco3)CC2)cc1 (centres undefined)	SKBR3 24h inh 41
CCn1c(N)c(C(=O)NCC2CCCO2)sc1=S (centres undefined)	none
CCOC(=O)c1sc2nc(N3CCOCC3)c3c(c2c1N)CC(C)(C)N(C)C3	none (no result: WNV NS2B-NS3 inh, ROCK2 blocker, SKBR3 24h inh, Cdc25B inh, MKP-1 inh)
Cc1cc(NC(=O)CCS(=O)(=O)c2nc(-c3ccccc3)cc(C(F)(F)F)n2)no1	SKBR3 24h inh 39.1
Cc1ccc(/C=c2\sc3nc(-c4ccco4)nn3c2=O)o1	none
COc1cccc(CNC(=O)Cn2c(=O)oc3ccccc32)c1OC	none (no result: SKBR3 24h inh)
CC(=O)c1cccc(NC(=O)NCc2cccs2)c1	ROCK2 blocker 19.6
COc1ccc(-c2cc(C(F)(F)F)nc(SCC(=O)Nc3cc(C)on3)n2)cc1	none
O=c1[nH]cnc2cc(Cl)ccc12	ROCK2 blocker 18.5
COc1ccc(OCC(O)Cn2c(=N)n(CCN3CCCCC3)c3ccccc32)cc1 (centres undefined)	none
Cc1cccc(-c2nnc3n2N=C(c2ccccc2Br)CS3)c1	none
CNC(=O)c1nnc(Cc2ccc(F)cc2)o1	WNV NS2B-NS3 inh -3.1 (no result: SKBR3 24h inh)
CCOc1nc(C#N)nc(N2CCCCC2)n1	SKBR3 24h inh 39.0
CC(C)NCc1c(O)c(Br)cc2oc3c(c12)CCCC3	WNV NS2B-NS3 inh -4
COCCn1cnnc1SCC(=O)c1ccc(S(=O)(=O)N2CCCC2)cc1	none (no result: SKBR3 24h inh)
FC(F)(F)c1cc(-c2ccccc2)nc(N2CCCCCC2)n1	none
CCOC(=O)CSC1=C(C#N)C(c2ccccc2Cl)C(C(=O)OC)C(=O)N1 (centres undefined)	none
Cc1ccc(CNC(=O)Cn2c(=O)oc3ccccc32)o1	SKBR3 24h inh 38
O=C(CCn1c(=O)oc2ccccc21)NCc1cccs1	none
O=C(CN1CCC(NC(=O)Nc2ccccc2-c2ccccc2)CC1)NCc1ccco1	none
CC(=O)c1cccc(NC(=O)NCc2ccccn2)c1	none
Cc1nn(C(C)C(=O)N2CCCCC2)c(=O)c2c1sc1ccccc12 (centres undefined)	MKP-1 inh 67.0 (no result: SKBR3 24h inh)
Cc1sc2nc3c4ccccc4c(NCc4ccco4)nn3c(=O)c2c1C	WNV NS2B-NS3 inh -3.26 (no result: SKBR3 24h inh)
Cc1cc(N)n(-c2ccccc2)n1	none (no result: ROCK2 blocker, PKA kinase inh)
COc1ccc(OC)c(NS(=O)(=O)c2cccs2)c1	WNV NS2B-NS3 inh -6
CCn1c(SCC(=O)Nc2ccc3c(c2)OCCO3)nnc1-c1ccco1	none (no result: SKBR3 24h inh)
CCOc1cc(-c2noc(-c3ccncc3)n2)cc(Br)c1OC	SKBR3 24h inh 29.4
CCCCC(CC)Cn1c2nc3ccccc3nc2c2c(=N)oc(C)nc21 (centres undefined)	SKBR3 24h inh 38.2 (no result: ROCK2 blocker)
Cc1ccc(C2CC(C(F)F)n3ncc(C(=O)Nc4cnn(Cc5ccccc5C)c4)c3N2)cc1 (centres undefined)	SKBR3 24h inh 32
CCCCc1c(C)nc(N)[nH]c1=O	ROCK2 blocker 18.4
CS(=O)(=O)N(CC(=O)Nc1cccnc1)c1ccc2c(c1)OCO2	none
COC(=O)CCC(=O)Nc1ccc(NC(=O)CCC(=O)OC)cc1	none
O=C(NCc1ccc2c(c1)OCO2)c1ccc2snnc2c1	ROCK2 blocker 38
O=C(c1ccccc1)c1ccc2nc[nH]c2c1	ROCK2 blocker 32.9
CC(C)C(NS(=O)(=O)c1cccs1)C(=O)NCc1ccc2c(c1)OCO2 (centres undefined)	none (no result: SKBR3 24h inh)
O=C(COC(=O)C1c2ccccc2Oc2ccccc21)Nc1ccc2c(c1)OCO2	none (no result: SKBR3 24h inh)
COc1ccc(-n2nnnc2SCC(=O)Nc2ccc3c(c2)OCCO3)c(OC)c1	MKP-1 inh 101.7 (no result: SKBR3 24h inh)
COc1ccc(CNc2nc3c(c(=O)n(Cc4ccc(F)cc4)c(=O)n3C)n2C)cc1	none
Cc1cc(OCc2ccc(F)cc2)nc(-c2ccccc2O)n1	none
CCCn1c(SCC(=O)Nc2sc(C)c(C)c2C(=O)OC)nc2c1c(=O)n(C)c(=O)n2C	WNV NS2B-NS3 inh -3.84
Cc1ccc(S(=O)(=O)NCCSc2nnnn2-c2ccc(C(N)=O)cc2)cc1	PKA kinase inh 54.3 (no result: SKBR3 24h inh)
CCCCC1CCC(/C(N)=N/O)CC1 (centres undefined)	none
Cc1oc2c(CN(C)C)c(O)ccc2c(=O)c1-c1ccc2ccccc2n1	WNV NS2B-NS3 inh -3.06 (no result: SKBR3 24h inh)
Cc1c(C(=O)Nc2ccc3oc(-c4cccnc4)nc3c2)oc2ccccc12	ROCK2 blocker 20
OC(CNCCCN1CCCCC1)COc1ccccc1 (centres undefined)	WNV NS2B-NS3 inh -6
OCCN1CCN(CCCN2c3ccccc3Sc3ccc(C(F)(F)F)cc32)CC1	SKBR3 24h inh 16
C=CCn1c2ccccc2c2nnc(SCc3ccc4nonc4c3)nc21	none
COC(=O)CCC(=O)Oc1ccc(OC(=O)CCC(=O)OC)cc1	Cdc25B inh 59, MKP-1 inh 56 (no result: ROCK2 blocker, PKA kinase inh)
CC1CCCCC1NC(=O)CCn1c(=O)oc2ccccc21 (centres undefined)	MKP-1 inh 77
